Source: the supplement of paper PMC10849652
The full data set covers some 8,800 targets. This sample favours those with a hit. About 0.5% of all pairs of compound and target were hits.

Chain of UniProt Q96RQ3 (Q96RQ3 whole entry, looked up): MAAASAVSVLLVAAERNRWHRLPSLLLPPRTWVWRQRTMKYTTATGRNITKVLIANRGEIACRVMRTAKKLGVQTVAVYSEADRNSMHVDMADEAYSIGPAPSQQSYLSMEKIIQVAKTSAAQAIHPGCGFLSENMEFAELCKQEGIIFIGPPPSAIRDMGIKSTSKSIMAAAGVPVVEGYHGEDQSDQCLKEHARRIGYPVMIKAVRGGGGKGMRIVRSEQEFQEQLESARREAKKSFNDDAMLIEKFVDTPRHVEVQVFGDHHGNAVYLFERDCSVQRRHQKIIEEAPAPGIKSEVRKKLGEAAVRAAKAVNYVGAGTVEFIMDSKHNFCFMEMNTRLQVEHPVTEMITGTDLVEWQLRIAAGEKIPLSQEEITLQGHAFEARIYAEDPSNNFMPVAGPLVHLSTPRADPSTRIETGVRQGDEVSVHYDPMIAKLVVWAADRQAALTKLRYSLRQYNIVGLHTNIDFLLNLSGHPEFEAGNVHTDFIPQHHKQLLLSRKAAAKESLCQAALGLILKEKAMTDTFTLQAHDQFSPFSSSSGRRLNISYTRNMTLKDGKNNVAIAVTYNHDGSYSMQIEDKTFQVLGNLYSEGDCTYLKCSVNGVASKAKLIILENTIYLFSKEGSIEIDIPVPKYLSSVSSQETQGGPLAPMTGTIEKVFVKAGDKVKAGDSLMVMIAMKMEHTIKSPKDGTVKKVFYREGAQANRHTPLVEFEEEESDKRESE
Chain of UniProt O15021 (O15021 whole entry, looked up): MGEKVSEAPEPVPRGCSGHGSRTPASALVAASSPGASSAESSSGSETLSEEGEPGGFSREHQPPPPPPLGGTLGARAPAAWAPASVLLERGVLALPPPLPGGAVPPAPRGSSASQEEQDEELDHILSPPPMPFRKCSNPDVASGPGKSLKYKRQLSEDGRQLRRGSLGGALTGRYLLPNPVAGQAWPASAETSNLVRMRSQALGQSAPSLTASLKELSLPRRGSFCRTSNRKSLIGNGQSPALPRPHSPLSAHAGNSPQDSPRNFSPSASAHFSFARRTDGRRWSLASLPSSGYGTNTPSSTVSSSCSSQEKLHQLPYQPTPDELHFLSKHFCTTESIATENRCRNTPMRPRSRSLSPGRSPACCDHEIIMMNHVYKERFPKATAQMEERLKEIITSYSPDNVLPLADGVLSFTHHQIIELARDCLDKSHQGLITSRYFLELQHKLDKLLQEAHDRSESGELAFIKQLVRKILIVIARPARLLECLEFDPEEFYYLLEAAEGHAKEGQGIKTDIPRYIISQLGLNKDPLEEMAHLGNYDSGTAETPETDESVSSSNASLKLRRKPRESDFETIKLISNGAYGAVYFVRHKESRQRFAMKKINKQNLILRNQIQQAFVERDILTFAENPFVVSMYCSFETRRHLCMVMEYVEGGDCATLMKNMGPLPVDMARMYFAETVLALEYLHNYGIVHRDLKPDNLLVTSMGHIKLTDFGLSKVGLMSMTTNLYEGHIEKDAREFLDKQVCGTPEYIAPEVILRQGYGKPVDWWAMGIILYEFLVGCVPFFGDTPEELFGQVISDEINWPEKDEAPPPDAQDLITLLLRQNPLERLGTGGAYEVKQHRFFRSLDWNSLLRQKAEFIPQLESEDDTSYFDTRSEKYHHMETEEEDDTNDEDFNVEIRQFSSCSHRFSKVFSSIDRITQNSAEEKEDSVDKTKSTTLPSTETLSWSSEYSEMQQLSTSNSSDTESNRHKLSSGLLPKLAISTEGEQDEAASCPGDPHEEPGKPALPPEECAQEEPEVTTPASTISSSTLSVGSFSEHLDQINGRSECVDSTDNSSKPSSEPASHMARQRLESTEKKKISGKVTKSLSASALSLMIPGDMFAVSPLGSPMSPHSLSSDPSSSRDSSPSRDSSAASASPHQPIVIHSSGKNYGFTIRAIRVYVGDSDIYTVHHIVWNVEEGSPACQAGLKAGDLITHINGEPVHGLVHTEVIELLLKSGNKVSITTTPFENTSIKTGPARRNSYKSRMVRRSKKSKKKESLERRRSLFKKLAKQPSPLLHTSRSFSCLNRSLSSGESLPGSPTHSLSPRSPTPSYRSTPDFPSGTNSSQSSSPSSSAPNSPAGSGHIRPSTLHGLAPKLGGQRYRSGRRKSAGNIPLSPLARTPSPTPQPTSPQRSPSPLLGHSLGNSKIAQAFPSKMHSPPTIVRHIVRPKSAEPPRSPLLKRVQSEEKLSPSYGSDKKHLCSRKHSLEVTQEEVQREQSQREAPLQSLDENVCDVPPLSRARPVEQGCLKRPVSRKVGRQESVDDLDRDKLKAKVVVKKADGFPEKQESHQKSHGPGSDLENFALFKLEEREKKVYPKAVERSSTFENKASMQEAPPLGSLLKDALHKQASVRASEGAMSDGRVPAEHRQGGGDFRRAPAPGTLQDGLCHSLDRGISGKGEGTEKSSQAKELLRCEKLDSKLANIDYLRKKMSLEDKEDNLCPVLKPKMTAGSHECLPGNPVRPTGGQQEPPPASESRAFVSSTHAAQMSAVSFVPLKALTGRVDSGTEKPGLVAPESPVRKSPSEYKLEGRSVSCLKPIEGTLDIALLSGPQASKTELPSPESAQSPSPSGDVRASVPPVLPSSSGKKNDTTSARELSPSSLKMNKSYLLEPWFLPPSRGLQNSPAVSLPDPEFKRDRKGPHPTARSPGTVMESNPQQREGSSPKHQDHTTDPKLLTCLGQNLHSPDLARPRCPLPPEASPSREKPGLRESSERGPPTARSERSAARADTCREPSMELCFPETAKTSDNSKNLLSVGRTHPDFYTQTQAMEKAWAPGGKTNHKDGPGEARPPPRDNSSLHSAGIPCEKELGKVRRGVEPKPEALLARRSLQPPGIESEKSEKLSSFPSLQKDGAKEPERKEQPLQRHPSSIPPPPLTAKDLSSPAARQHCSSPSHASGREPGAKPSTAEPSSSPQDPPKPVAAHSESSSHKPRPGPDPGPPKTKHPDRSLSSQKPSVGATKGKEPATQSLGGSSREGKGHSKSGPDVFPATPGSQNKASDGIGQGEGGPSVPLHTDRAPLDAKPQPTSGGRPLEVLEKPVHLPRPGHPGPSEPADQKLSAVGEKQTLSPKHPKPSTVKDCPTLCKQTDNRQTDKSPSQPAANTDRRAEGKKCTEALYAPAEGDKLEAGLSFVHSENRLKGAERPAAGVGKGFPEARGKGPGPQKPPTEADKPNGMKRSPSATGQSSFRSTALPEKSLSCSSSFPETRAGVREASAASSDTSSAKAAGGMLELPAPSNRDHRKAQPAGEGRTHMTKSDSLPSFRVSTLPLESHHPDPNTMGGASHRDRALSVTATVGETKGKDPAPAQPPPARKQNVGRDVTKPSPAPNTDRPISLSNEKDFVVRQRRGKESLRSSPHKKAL
Chain of UniProt Q08380 (Q08380 whole entry, looked up): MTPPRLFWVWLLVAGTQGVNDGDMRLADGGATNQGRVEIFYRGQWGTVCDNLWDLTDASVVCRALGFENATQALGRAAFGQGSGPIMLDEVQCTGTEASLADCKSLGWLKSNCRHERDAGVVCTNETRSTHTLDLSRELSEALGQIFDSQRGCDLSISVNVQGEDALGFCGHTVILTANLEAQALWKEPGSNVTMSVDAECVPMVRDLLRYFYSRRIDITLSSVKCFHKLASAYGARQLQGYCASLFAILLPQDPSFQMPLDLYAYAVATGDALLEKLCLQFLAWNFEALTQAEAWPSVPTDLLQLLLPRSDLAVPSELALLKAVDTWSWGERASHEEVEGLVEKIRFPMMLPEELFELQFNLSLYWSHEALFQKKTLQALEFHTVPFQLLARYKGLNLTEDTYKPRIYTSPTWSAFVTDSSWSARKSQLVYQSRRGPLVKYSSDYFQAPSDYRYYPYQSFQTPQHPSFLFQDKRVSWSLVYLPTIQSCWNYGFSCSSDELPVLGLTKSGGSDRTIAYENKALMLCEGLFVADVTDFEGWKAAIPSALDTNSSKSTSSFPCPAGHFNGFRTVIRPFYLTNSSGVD
Chain of UniProt P40692 (P40692 whole entry, looked up): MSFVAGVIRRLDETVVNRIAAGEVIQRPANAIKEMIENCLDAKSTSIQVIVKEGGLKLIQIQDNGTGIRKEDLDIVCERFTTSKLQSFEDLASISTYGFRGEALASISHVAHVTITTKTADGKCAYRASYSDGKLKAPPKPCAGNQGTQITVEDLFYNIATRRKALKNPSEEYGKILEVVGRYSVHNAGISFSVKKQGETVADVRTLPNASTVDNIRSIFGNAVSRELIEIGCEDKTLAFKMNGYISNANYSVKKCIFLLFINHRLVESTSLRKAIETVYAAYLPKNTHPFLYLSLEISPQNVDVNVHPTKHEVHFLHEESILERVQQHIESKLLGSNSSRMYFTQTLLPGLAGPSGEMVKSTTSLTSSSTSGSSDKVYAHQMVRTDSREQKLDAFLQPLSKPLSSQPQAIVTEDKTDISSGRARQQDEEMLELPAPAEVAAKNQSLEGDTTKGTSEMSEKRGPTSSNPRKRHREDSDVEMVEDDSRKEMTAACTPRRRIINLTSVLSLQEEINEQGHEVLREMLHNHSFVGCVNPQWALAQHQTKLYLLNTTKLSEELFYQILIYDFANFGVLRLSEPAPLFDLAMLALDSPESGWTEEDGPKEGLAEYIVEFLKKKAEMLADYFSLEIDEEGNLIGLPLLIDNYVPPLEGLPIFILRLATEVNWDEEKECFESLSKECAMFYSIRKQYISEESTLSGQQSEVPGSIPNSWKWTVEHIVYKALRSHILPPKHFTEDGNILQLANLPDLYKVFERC
Chain of UniProt Q9BTT4 (Q9BTT4 whole entry, looked up): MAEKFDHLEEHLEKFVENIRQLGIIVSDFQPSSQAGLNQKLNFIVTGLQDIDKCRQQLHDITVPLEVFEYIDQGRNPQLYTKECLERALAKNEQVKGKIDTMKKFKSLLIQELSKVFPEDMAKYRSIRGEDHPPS
Chain of UniProt Q8WV92 (Q8WV92 whole entry, looked up): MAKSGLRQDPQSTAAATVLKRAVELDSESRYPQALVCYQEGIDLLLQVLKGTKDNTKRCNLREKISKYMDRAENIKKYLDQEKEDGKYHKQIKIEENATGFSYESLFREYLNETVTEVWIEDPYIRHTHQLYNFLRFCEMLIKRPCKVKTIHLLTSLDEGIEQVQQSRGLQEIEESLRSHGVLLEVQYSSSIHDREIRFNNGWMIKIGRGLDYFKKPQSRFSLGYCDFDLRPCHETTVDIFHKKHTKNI

What follows are targets tested with O=C(CCCCCCC(=O)Nc1ccccc1)NO [vorinostat] (assay: log2 fold change, soluble protein after heating vs DMSO (PISA); higher = thermal stabilisation; K562 lysate, 10 uM; active = over 0.2 and 3.5 SD of the protein, either way, in both replicates (recomputed)).
Method in brief: (§1)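 Following dounce homogenisation of K562 pellets in PBS pH 7.4 with 1 mM MgCl2, crude extract at 1 mg/mL protein was incubated for 30 min with 10 μM compound. Aliquots were then heated for 3 min over 48°C-58°C and pooled, NP-40 was added to 0.5% at 4°C, and soluble protein was recovered as the supernatant at 21,000xg for 90 min. Channel-sum-equalised TMTpro 16plex LC-MS/MS quantified this protein. Each value, from duplicates, is a log-two fold change in thermal stability relative to solvent controls.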
For MITD1 (UniProt Q8WV92), the log2 fold change was 0.255 (active). In the case of LYRM4 (UniProt Q9HD34), the log2 fold change is reported as 0.119 (inactive). LSG1 (UniProt Q9H089) was tested, and the log2 fold change was -0.052 (inactive). With MED8 isoform 2 (UniProt Q96G25) the log2 fold change was 0.037 (inactive). LARP4B (UniProt Q92615) was tested, and the log2 fold change was -0.306 (active). MPDZ (UniProt O75970) was tested, and the log2 fold change was -0.59 (active). With LGALS3BP (UniProt Q08380) the log2 fold change was 0.176 (inactive). With MCMBP (UniProt Q9BTE3) the log2 fold change was -0.415 (active). MIPEP (UniProt Q99797) was tested, and the log2 fold change was -0.043 (inactive). In the case of MED17 (UniProt Q9NVC6), the log2 fold change is reported as -0.392 (active). In the case of MLH1 (UniProt P40692), the log2 fold change is reported as -0.312 (active). With LIG4 (UniProt P49917) the log2 fold change was -0.368 (inactive). In the case of MPZL1 (UniProt O95297), the log2 fold change is reported as 0.022 (inactive). With MAPK9 (UniProt P45984) the log2 fold change was -0.129 (inactive). MAP2K7 isoform 4 (UniProt O14733) was tested, and the log2 fold change was -1.09 (active). With MFF isoform 2 (UniProt Q9GZY8) the log2 fold change was 0.17 (inactive). For LYAR (UniProt Q9NX58), the log2 fold change was 0.109 (inactive). In the case of MECR (UniProt Q9BV79), the log2 fold change is reported as -0.268 (active). With MAPKAPK3 (UniProt Q16644) the log2 fold change was -0.43 (active). For MAP3K4 (UniProt Q9Y6R4), the log2 fold change was -0.524 (active). MAST4 (UniProt O15021) was tested, and the log2 fold change was -0.381 (inactive). In the case of MINDY1 isoform 3 (UniProt Q8N5J2), the log2 fold change is reported as -0.186 (inactive). LYSMD3 (UniProt Q7Z3D4) was tested, and the log2 fold change was 0.095 (inactive). In the case of LARS2 (UniProt Q15031), the log2 fold change is reported as -0.229 (inactive). In the case of MCCC1 (UniProt Q96RQ3), the log2 fold change is reported as -0.292 (active). With MIF (UniProt P14174) the log2 fold change was -0.055 (inactive). LAMP1 (UniProt P11279) was tested, and the log2 fold change was 0.095 (inactive). For MED12 isoform 2 (UniProt Q93074), the log2 fold change was -0.466 (active). With MAP4 (UniProt E7EVA0) the log2 fold change was 0.025 (inactive). With MED10 (UniProt Q9BTT4) the log2 fold change was -0.04 (inactive). For KLC2 (UniProt Q9H0B6), the log2 fold change was -0.348 (active). For LRWD1 (UniProt Q9UFC0), the log2 fold change was -0.322 (active). In the case of MBD2 (UniProt Q9UBB5), the log2 fold change is reported as -0.244 (active). In the case of LARS (UniProt Q9P2J5), the log2 fold change is reported as -0.399 (active). For MON2 isoform 5 (UniProt Q7Z3U7), the log2 fold change was -0.525 (active). With MAD2L1BP isoform 3 (UniProt Q15013) the log2 fold change was -0.299 (active). MLLT11 (UniProt Q13015) was tested, and the log2 fold change was 0.104 (inactive). In the case of LIG3 (UniProt P49916), the log2 fold change is reported as -0.411 (active). In the case of LIMS1 isoform 3 (UniProt P48059), the log2 fold change is reported as 0.049 (inactive).

These targets were tested with O=C(O)c1ccc2c(c1)nc(Nc1cccc(Cl)c1)c1ccncc12 [silmitasertib] in the same assay as above.
Method in brief: as §1
MITD1 (UniProt Q8WV92) was tested, and the log2 fold change was -0.051 (inactive). In the case of LYRM4 (UniProt Q9HD34), the log2 fold change is reported as -0.019 (inactive). For LSG1 (UniProt Q9H089), the log2 fold change was 0.043 (inactive). MED8 isoform 2 (UniProt Q96G25) was tested, and the log2 fold change was -0.012 (inactive). With LARP4B (UniProt Q92615) the log2 fold change was 0.032 (inactive). With MPDZ (UniProt O75970) the log2 fold change was 0.066 (inactive). With LGALS3BP (UniProt Q08380) the log2 fold change was -0.121 (inactive). With MCMBP (UniProt Q9BTE3) the log2 fold change was 0.028 (inactive). With MIPEP (UniProt Q99797) the log2 fold change was 0.007 (inactive). In the case of MED17 (UniProt Q9NVC6), the log2 fold change is reported as -0.008 (inactive). MLH1 (UniProt P40692) was tested, and the log2 fold change was 0.025 (inactive). LIG4 (UniProt P49917) was tested, and the log2 fold change was 0.107 (inactive). In the case of MPZL1 (UniProt O95297), the log2 fold change is reported as -0.004 (inactive). MAPK9 (UniProt P45984) was tested, and the log2 fold change was 0.037 (inactive). In the case of MAP2K7 isoform 4 (UniProt O14733), the log2 fold change is reported as 0.167 (inactive). MFF isoform 2 (UniProt Q9GZY8) was tested, and the log2 fold change was -0.048 (inactive). With LYAR (UniProt Q9NX58) the log2 fold change was 0.005 (inactive). MECR (UniProt Q9BV79) was tested, and the log2 fold change was 0.009 (inactive). With MAPKAPK3 (UniProt Q16644) the log2 fold change was -0.001 (inactive). MAP3K4 (UniProt Q9Y6R4) was tested, and the log2 fold change was 0.229 (inactive). For MAST4 (UniProt O15021), the log2 fold change was 0.281 (inactive). In the case of MINDY1 isoform 3 (UniProt Q8N5J2), the log2 fold change is reported as 0.144 (inactive). With LYSMD3 (UniProt Q7Z3D4) the log2 fold change was -0.022 (inactive). LARS2 (UniProt Q15031) was tested, and the log2 fold change was 0.054 (inactive). In the case of MCCC1 (UniProt Q96RQ3), the log2 fold change is reported as 0.02 (inactive). In the case of MIF (UniProt P14174), the log2 fold change is reported as 0.065 (inactive). LAMP1 (UniProt P11279) was tested, and the log2 fold change was -0.009 (inactive). For MED12 isoform 2 (UniProt Q93074), the log2 fold change was -0.044 (inactive). For MAP4 (UniProt E7EVA0), the log2 fold change was 0.028 (inactive). For MED10 (UniProt Q9BTT4), the log2 fold change was -0.085 (inactive). In the case of KLC2 (UniProt Q9H0B6), the log2 fold change is reported as -0.005 (inactive). LRWD1 (UniProt Q9UFC0) was tested, and the log2 fold change was -0.008 (inactive). With MBD2 (UniProt Q9UBB5) the log2 fold change was 0.017 (inactive). LARS (UniProt Q9P2J5) was tested, and the log2 fold change was 0.052 (inactive). In the case of MON2 isoform 5 (UniProt Q7Z3U7), the log2 fold change is reported as 0.021 (inactive). With MAD2L1BP isoform 3 (UniProt Q15013) the log2 fold change was -0.019 (inactive). MLLT11 (UniProt Q13015) was tested, and the log2 fold change was -0.203 (inactive). LIG3 (UniProt P49916) was tested, and the log2 fold change was 0.018 (inactive). For LIMS1 isoform 3 (UniProt P48059), the log2 fold change was 0.013 (inactive).
